Screens from PubChem.
Shn3 inh set2: inhibitors of Schnurri-3 3'UTR reporter in osteoblasts; inhibition, % at 12.5 µM; actives 0.52% (n = 360,000); Clone20 osteoblast Shn3 3'UTR firefly luciferase, 24 h;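 active means mean inhibition of at least 75% with every replicate also reaching 75%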;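 further: 0% = median of neutral control wells and 100% = pilot-screen positive control compound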
TWEAK-Fn14 inh: inhibitors of TWEAK-Fn14 interaction signaling. TWEAK-stimulated Fn14 reporter cells, luciferase luminescence, 8 h. inhibition, % at 10 µM. actives 2% (n = 360,000). AID 1159606; in the data active means inhibition above about 50%
TROY NFkB inh: inhibitors of TROY-dependent NF-kB signaling; Q293 LMP1-TROYcd NF-kB luciferase reporter, 4 h; AID 1347056; actives 0.98% (n = 360,000); inhibition, % at 10 µM;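 active means compounds whose plate-normalised and pattern-corrected inhibition of the luciferase reporter signal at the single screening dose is 50% or more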
TRPM1 prom inh: MITF TRPM1 promoter inhibition in SK-MEL-5 cells; actives 0.83% (n = 330,000); inhibition, % at 12.5 µM; SK-MEL-5 TRPM1 promoter luciferase, 24 h;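 active means mean inhibition across replicates of 60% or more, whatever share of single replicates reaches that level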
LMP1 NFkB inh: inhibitors of Epstein-Barr LMP1-induced NF-kappaB reporter; LMP1-induced NF-kappaB luciferase reporter cells, luminescence; inhibition, % at 12.5 µM; actives 0.69% (n = 350,000); AID 504558; in the data active means inhibition above about 41%;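 further: 0% = neutral control wells and 100% = reference inhibitor control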
Peg3 prom inh: inhibitors of Peg3 promoter; HeLa PEG-Prom luciferase reporter, luminescence, overnight; inhibition, % at 20 µM; actives 1.7% (n = 360,000); AID 588405;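 active means inhibition of at least 50% at 20 µM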
Active calls of the source: *. Shown are actives, neighbours in structure and some others; about 4.1% of the full set was active somewhere.

Results for C[N+]1(C)[C@@H]2CC[C@H]1CC(OC(=O)C(CO)c1ccccc1)C2 (some centres not stated) ?
Shn3 inh set2: -3.5; TWEAK-Fn14 inh: -5.4; TROY NFkB inh: 1.1; TRPM1 prom inh: -10.1; LMP1 NFkB inh: 80.0*; Peg3 prom inh: 0.4

Results for COc1cc2c3cc1Oc1cc(ccc1O)C[C@@H]1c4c(cc(OC)c(O)c4Oc4ccc(cc4)C[C@H]3N(C)CC2)CCN1C ?
Shn3 inh set2: -17.5; TWEAK-Fn14 inh: -37.0; TROY NFkB inh: -2.9; TRPM1 prom inh: 44.8; LMP1 NFkB inh: 83.3*; Peg3 prom inh: 67.5*

How did CCOC(=O)C1(c2ccccc2)CCN(CC(=O)c2ccc(NC(C)=O)cc2)CC1 do in these assays?
Shn3 inh set2: -16.8; TWEAK-Fn14 inh: 16.1; TROY NFkB inh: -7.0; TRPM1 prom inh: -0.4; LMP1 NFkB inh: 0.0; Peg3 prom inh: 0.1

How did O=C(CF)N(O)c1ccc(C=Cc2ccccc2)cc1 do in these assays?
Shn3 inh set2: -2.9; TWEAK-Fn14 inh: -3.1; TROY NFkB inh: 25.2; TRPM1 prom inh: -19.1; LMP1 NFkB inh: 87.9*; Peg3 prom inh: -322.1

Results for COC(=O)C1=Nc2ccccc2/C1=C\c1c(O)n(-c2cc(OC)ccc2OC)c(=O)[nH]c1=O ?
Shn3 inh set2: 15.4; TWEAK-Fn14 inh: 59.9*; TROY NFkB inh: 10.9; TRPM1 prom inh: 13.3; LMP1 NFkB inh: -0.8; Peg3 prom inh: 14.9

Results for C[C@H]1O[C@@H](OC2CC[C@]3(C=O)[C@H]4CC[C@]5(C)[C@@H](C6=CC(=O)OC6)CC[C@]5(O)[C@@H]4CC[C@]3(O)C2)CC2OC(C)(C)OC21 (some centres not stated) ?
Shn3 inh set2: 9.0; TWEAK-Fn14 inh: 81.1*; TROY NFkB inh: 42.2; TRPM1 prom inh: 67.4*; LMP1 NFkB inh: 64.7*; Peg3 prom inh: 106.6*

What do the screens show for `COc1ccc(CN2Cc3cnnn3-c3ccccc3C2C#N)cc1` (configuration not stated)?
Shn3 inh set2: -21.2; TWEAK-Fn14 inh: 74.2*; TROY NFkB inh: 46.3; TRPM1 prom inh: 97.7*; LMP1 NFkB inh: 14.9; Peg3 prom inh: 92.6*

How did N=C(N)c1c(O)n(C2CCCCC2)c(=O)n(C2CCCCC2)c1=O do in these assays?
Shn3 inh set2: 44.6; TWEAK-Fn14 inh: 36.1; TROY NFkB inh: 22.8; TRPM1 prom inh: 20.4; LMP1 NFkB inh: -12.6; Peg3 prom inh: 77.0*

How did c1ccc(CCCN2CCN(CCOC(c3ccccc3)c3ccccc3)CC2)cc1 do in these assays?
Shn3 inh set2: -4.8; TWEAK-Fn14 inh: -4.0; TROY NFkB inh: 7.5; TRPM1 prom inh: -23.0; LMP1 NFkB inh: 82.4*; Peg3 prom inh: 25.9

How did C[C@@H]1NCCc2cc(O)c(O)cc21 do in these assays?
Shn3 inh set2: -6.9; TWEAK-Fn14 inh: 4.7; TROY NFkB inh: -1.8; TRPM1 prom inh: -11.4; LMP1 NFkB inh: 2.1; Peg3 prom inh: -5.0

What do the screens show for `CCN(CCNc1ccc([N+](=O)[O-])c2cccnc12)S(=O)(=O)c1ccccc1`?
Shn3 inh set2: -10.7; TWEAK-Fn14 inh: -16.7; TROY NFkB inh: -6.0; TRPM1 prom inh: -10.2; LMP1 NFkB inh: -6.4; Peg3 prom inh: 16.3

What do the screens show for `O=c1[nH]c(O)c(Cc2ccc3c(c2)OCO3)c(=O)[nH]1`?
Shn3 inh set2: -1.8; TWEAK-Fn14 inh: -0.9; TROY NFkB inh: 2.7; TRPM1 prom inh: -3.4; LMP1 NFkB inh: 2.7; Peg3 prom inh: -5.5

Results for Cc1c(NS(=O)(=O)c2ccccc2)ccc([N+](=O)[O-])c1Cl ?
Shn3 inh set2: 18.5; TWEAK-Fn14 inh: 46.0; TROY NFkB inh: 59.5*; TRPM1 prom inh: 10.4; LMP1 NFkB inh: 7.6; Peg3 prom inh: 42.5

How did CN1C2CCC1/C(=C/c1ccccn1)C(=O)/C2=C\c1ccccn1 do in these assays?
Shn3 inh set2: 92.7*; TWEAK-Fn14 inh: 100.3*; TROY NFkB inh: 41.6; TRPM1 prom inh: 96.8*; LMP1 NFkB inh: 92.6*; Peg3 prom inh: 99.4*

What do the screens show for `O=C(c1ccc(N2CCCCCC2)c([N+](=O)[O-])c1)N1CCC2(CC1)OCCO2`?
Shn3 inh set2: -9.8; TWEAK-Fn14 inh: -1.6; TROY NFkB inh: -2.1; TRPM1 prom inh: -8.7; LMP1 NFkB inh: -9.1; Peg3 prom inh: 14.8

Results for Cc1cc(C)c(N=Cc2c(O)[nH]c(=O)[nH]c2=O)c(C)c1 ?
Shn3 inh set2: -27.3; TWEAK-Fn14 inh: -7.1; TROY NFkB inh: -0.7; TRPM1 prom inh: 32.0; LMP1 NFkB inh: 4.4; Peg3 prom inh: 51.1*

What do the screens show for `COC(=O)c1c(C)n(Cc2ccc3c(c2)OCO3)c2ccc(O)cc12`?
Shn3 inh set2: 9.1; TWEAK-Fn14 inh: 53.2*; TROY NFkB inh: 11.9; TRPM1 prom inh: -25.1; LMP1 NFkB inh: 11.0; Peg3 prom inh: -55.8

What do the screens show for `CCOC(=O)[C@]12Cc3cc(OC)ccc3[C@H]1N(Cc1ccccc1)C(=O)c1cc(OC)ccc12`?
TWEAK-Fn14 inh: 22.4; TROY NFkB inh: 16.5
